# Compound activity (PubChem BioAssay)
# Only some compounds are listed: those with a hit (about 3.2% of all), similar ones and a draw of the others.
# ERAP1 inh = ERAP1 (human) enzyme inhibition. Q9NZ08. recombinant ERAP1, Leu-AMC fluorescence, 60 min. inhibition, % at 10.7 µM. 0.15% of 340,000 active. AID 652197;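 active means mean replicate inhibition of at least 30%, or all replicates individually reaching that 30% level; inactive means mean below 30% and not every replicate reaching it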;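 further: 0% = neutral control wells and 100% = L-leucinethiol positive control wells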
# Target sequence (Q9NZ08 whole entry, looked up): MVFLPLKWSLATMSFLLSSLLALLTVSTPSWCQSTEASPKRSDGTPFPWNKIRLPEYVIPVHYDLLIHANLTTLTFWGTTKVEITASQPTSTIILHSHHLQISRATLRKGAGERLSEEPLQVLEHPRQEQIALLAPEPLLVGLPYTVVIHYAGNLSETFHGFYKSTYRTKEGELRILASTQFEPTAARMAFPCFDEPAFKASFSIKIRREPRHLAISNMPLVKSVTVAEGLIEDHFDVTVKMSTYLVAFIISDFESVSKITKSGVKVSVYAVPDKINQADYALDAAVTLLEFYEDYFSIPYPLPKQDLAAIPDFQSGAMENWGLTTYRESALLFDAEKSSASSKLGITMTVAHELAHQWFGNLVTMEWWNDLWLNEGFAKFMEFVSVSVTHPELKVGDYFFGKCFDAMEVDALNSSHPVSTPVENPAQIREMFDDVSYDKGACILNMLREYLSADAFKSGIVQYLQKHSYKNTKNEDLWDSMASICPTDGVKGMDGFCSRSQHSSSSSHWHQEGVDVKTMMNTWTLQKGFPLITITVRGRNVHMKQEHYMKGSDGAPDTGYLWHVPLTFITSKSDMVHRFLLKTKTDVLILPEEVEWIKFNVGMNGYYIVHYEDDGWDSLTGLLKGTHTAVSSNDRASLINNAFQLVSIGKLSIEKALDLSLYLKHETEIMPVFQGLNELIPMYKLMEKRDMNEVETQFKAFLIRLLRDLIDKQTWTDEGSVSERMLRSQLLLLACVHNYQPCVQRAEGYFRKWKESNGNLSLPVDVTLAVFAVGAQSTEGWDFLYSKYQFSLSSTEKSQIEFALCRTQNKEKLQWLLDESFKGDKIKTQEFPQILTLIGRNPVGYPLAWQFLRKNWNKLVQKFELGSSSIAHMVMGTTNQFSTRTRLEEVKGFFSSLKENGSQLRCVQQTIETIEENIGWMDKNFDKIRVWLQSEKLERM
# PGC1a acetyl inh = lowers PGC1a acetylation signal in U2OS cells. AlphaScreen anti-acetyl-lysine; with virally co-expressed GCN5 acetyltransferase. inhibition, % at 15.6 µM. 0.17% of 350,000 active. AID 651687;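 active means every replicate shows inhibition of at least 40%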;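 further: 0% = neutral control wells and 100% = positive control wells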
# rRNA inh HTS = inhibitors of bacterial rRNA selective over humanized ribosomes; AID 720706; 1.6% of 350,000 active; E. coli WT GFP vs humanized-ribosome RFP mutants, fluorescence, 24 h; stronger effect = lower value; DMSO median 0, no signal -100; GFP signal change (wild-type ribosome), % (concentration not given with the values);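 active means significant combined selectivity score with lowered wild-type GFP, culture density cut under 30%, mutant RFP and density less affected; inactive means any of these conditions unmet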
# CaV13 ICDI inh = Primary screen for inhibitors of IQ motif and Ca2+-dependent inactivation inhibitor domain binding in CACNA1D, Förster resonance energy transfer in living cells, …; 0.098% of 340,000 active; inhibition, % at 12.3 µM; HEK cells, CFP/YFP FRET ICDI-IQ, plate reader, 10 min; percent FRET-ratio fall versus neutral wells;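 active means mean replicate inhibition of at least 30% and at least 1% of replicates passing that level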;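 further: 0% = median of the neutral control wells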
# GSIS activator = primary screen for activators of insulin secretion dependent on glucose, INS-1E cells, GLuc reporter luminescence | INS-1E GLuc reporter insulin secretion, 2-3 h | activation, % at 16.6 µM | 0.61% of 370,000 active | AID 743287;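 active means lowest replicate activation of at least 40%, so every replicate reaches that level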;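 further: 0% = median of neutral control wells and 100% = median of IBMX positive control wells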
# DENV2 CPE rescue = protects cells from dengue virus 2 cytopathic effect; CPE inhibition, % at 9.99 µM; DENV2-infected cells, cytopathic effect rescue, plate reader; 1.7% of 350,000 active; in the data active means CPE inhibition above about 20%, passing the limit was not always enough; tested in BHK-21 cells;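 further: 0% = median of neutral control wells and 100% = median of positive control wells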
# * marks the source's active call; other numbers are inactive results; . = no result shown; + = active, no number; ! = not active in a repeat.
SMILES,ERAP1 inh,PGC1a acetyl inh,rRNA inh HTS,CaV13 ICDI inh,GSIS activator,DENV2 CPE rescue
C[C@@H]1CCCCO[C@@H](CN(C)CC2CCCCC2)[C@@H](C)CN([C@H](C)CO)C(=O)c2cc(NS(=O)(=O)c3ccc(Cl)cc3)ccc2O1,-8,16,2,-3,-11,63*!
O=C(C[C@@H]1C[C@H]2c3cc(NC(=O)NC4CCCC4)ccc3O[C@H]2[C@@H](CO)O1)NCc1ccc(Oc2ccccc2)cc1,-1,6,3,.,9,-2
COc1ccc2nc(SCC(=O)Nc3ccccc3OC)[nH]c2c1,-3,.,-24*,-20,.,1
Cc1ccccc1S(=O)(=O)N1CCCCN2[C@H](C1)[C@H](c1ccc(-c3ccccc3)cc1)[C@@H]2CO,1,-1,.,.,.,2
COC(=O)c1cc(S(=O)(=O)NCC2CCN(Cc3cc(C)ccc3C)CC2)c[nH]1,-1,4,10,-3,55*,-2
Cc1cc(C)nc(NC(N)=NCCc2c[nH]c3ccccc23)n1,-2,1,-49,-5,45*,-5
CN(C)CC(=O)N[C@@H]1C=C[C@@H](CC(=O)NCCN2CCCCC2)O[C@H]1CO,1,-11,6,.,0,4
C[C@@H]1CN([C@@H](C)CO)C(=O)c2cc(NS(=O)(=O)c3cccs3)ccc2O[C@H]1CN(C)C(=O)Nc1ccc(F)cc1,-1,-4,-2,.,12,-5
Cc1ccc(C)c(CN2CCC(n3nccc3NC(=O)CCCc3ccccc3)CC2)c1,2,.,-27*,-7,-16,2
COc1ccc(C)c2sc(NC(=O)CCS(=O)(=O)c3ccccc3)nc12,3,-2,-31*,-2,-3,-6
COc1cccc(COC(=O)CSCC(=O)Nc2cccc(C)c2)c1OC,-1,.,-3,-3,47,0
C[C@H]1CN([C@@H](C)CO)C(=O)c2cc(/C=C/c3ccccc3)cnc2O[C@H]1CN(C)C(=O)Nc1ccc(C(F)(F)F)cc1,-1,0,0,.,-9,2
O=C(c1ccccc1)N1CC[C@@H]2[C@H](CO)Nc3ccc(C#Cc4ccccc4F)cc3[C@@H]21,2,-1,-3,.,8,7
Cc1nc2c(OCCOc3ccccc3)cccn2c1N(C)C(=O)CCC1CCCC1,-3,-13,-6,-9,-13,1
O=C(CN1C2CCCC1CC(NC(=O)c1ccccc1)C2)Nc1ccccc1C(F)(F)F (stereo not drawn),0,4,-41*,-2,-5,0
CC(C)(C)c1cccc(C2(O)C(=O)c3ccccc3C2=O)c1O,3,2,-38*,-5,-3,0
C[C@H](CO)N1C[C@H](C)[C@@H](CN(C)C)Oc2c(NS(C)(=O)=O)cccc2C1=O,2,8,4,.,19,2
COc1ccc(S(=O)(=O)N(C)C[C@H]2OCCCC[C@H](C)Oc3ccc(NS(=O)(=O)c4cccs4)cc3C(=O)N([C@H](C)CO)C[C@H]2C)cc1,1,-1,0,.,16,63*
Cc1onc(-c2ccccc2)c1C(=O)N/N=C/c1c(F)cccc1Cl,-1,.,1,-6,-11,79*
Cc1ccc(O)c(/C=N/NC(=O)CN2CCCC2)c1,0,84*,-1,-4,.,-1
COc1ccc(NC(=O)N2CCC3(CC2)CN(C(=O)CN2CCOCC2)[C@@H](CO)c2[nH]c4cc(OC)ccc4c23)cc1,0,-3,0,.,1,25*
CC(=O)N1[C@H](C(=O)NCCCN(C)C)[C@@H](CO)[C@@H]2Cn3c(ccc(-c4cccc(F)c4)c3=O)[C@@H]21,8,.,1,.,9,-3
N/C(=N\OC(=O)C1CC1)c1ccc([N+](=O)[O-])s1,5,-5,-55*,-3,4,0
Cc1sc(-n2cccc2)c(C(=O)O)c1C,.,0,.,-4,.,.
C/C(=N\NC(=O)COc1ccc(C)cc1Br)c1cc([N+](=O)[O-])cs1,0,-14,-23*,-7,11,-4
SMILES,ERAP1 inh,PGC1a acetyl inh,rRNA inh HTS,CaV13 ICDI inh,GSIS activator,DENV2 CPE rescue
CN(C)C(=O)c1ccc(-c2ccc([C@H]3[C@@H](CO)N4CCCCN(S(C)(=O)=O)C[C@@H]34)cc2)cc1,0,3,4,.,6,2
COC(=O)C[C@@H]1CC[C@@H]2[C@H](COc3ccc(NC(=O)c4ccccc4)cc3C(=O)N2C)O1,-4,5,1,.,-2,-4
CO[C@@H]1CN(C)C(=O)c2ccc(NC(=O)CC(F)(F)F)cc2OC[C@H](C)N(CC2CC2)C[C@@H]1C,.,.,1,.,8,.
C[C@@H]1CN([C@H](C)CO)C(=O)CCCn2cc(nn2)CO[C@@H]1CN(C)Cc1ccccc1C(F)(F)F,.,-7,2,.,12,.
COc1ccc2nc(C)cc(C(=O)O)c2c1,.,6,.,.,-7,.
O=C(Nc1ccc2c(c1)[C@@H]1C[C@H](CC(=O)N3CCCCC3)O[C@H](CO)[C@@H]1O2)C1CCC1,2,-3,1,.,5,19
CC(C)C#Cc1ccc2c(c1)O[C@H](CN(C)C(=O)c1cccc(F)c1)[C@H](C)CN([C@H](C)CO)S2(=O)=O,-1,-9,-3,.,-12,-4
CN(C)c1ccc(/C=N/N2CCN(Cc3ccccc3Cl)CC2)cc1,-1,-6,3,-3,9,55*
CO[C@H]1CN(C)C(=O)c2ccc(NC(=O)Nc3ccc(Cl)cc3)cc2OC[C@H](C)N(C)C[C@H]1C,-4,.,1,.,-1,27*
O=C(Nc1ccccc1Cl)N1C[C@@H]2[C@H](c3ccccc31)[C@@H](CO)N2Cc1ccccc1,2,-3,-20,.,7,-3
COc1ccc(NC(=O)Nc2ccc3c(c2)[C@@H]2C[C@H](CC(=O)NCc4ccccn4)O[C@@H](CO)[C@@H]2O3)cc1,1,-3,-4,.,18,-3
Cc1ccc(SC(c2ccccc2)C(Cn2cncn2)C(=O)c2ccccc2)cc1 (stereo not drawn),.,-5,.,-6,.,.
O=C(Cc1ccccn1)N[C@H]1CC[C@H](CCn2cc(-c3cccnc3)nn2)O[C@H]1CO,7,18,3,.,29,10
CCNC(=O)[C@H]1[C@H](CO)[C@H]2Cn3c(ccc(-c4cccc(OC)c4)c3=O)[C@H]2N1S(C)(=O)=O,-3,.,3,.,12,28*
CC1(C(=O)NS(=O)(=O)c2ccc(Cl)s2)CCN1C(=O)C1(c2ccccc2)CCCC1 (stereo not drawn),-2,16,-31*,-4,111*,3
Cc1ccc(-c2nc(N3CCN(C)CC3)c3ccccc3n2)cc1,-7,-15,-27*,1,-2,25*
Cc1ccc(-c2csc(NC(=O)C3CCN(S(=O)(=O)c4cccs4)CC3)n2)cc1,.,.,.,-6,-36,.
